This is an account of results in ChEMBL document CHEMBL1961873, “Compounds: GSK PKIS; Assays: Nanosyn kinase panel” (2012).

Molecules are shown by their SMILES.

Experiment [1] concerns the target Protein kinase C gamma type (Homo sapiens) (UniProt P05129). The settings on record: at 1 µM.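 Further: each value is an averaged percent inhibition of the enzyme.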
Experiment [2] deals with T1, Protein kinase C iota type (Homo sapiens) (UniProt P41743).
T1 sequence (whole entry): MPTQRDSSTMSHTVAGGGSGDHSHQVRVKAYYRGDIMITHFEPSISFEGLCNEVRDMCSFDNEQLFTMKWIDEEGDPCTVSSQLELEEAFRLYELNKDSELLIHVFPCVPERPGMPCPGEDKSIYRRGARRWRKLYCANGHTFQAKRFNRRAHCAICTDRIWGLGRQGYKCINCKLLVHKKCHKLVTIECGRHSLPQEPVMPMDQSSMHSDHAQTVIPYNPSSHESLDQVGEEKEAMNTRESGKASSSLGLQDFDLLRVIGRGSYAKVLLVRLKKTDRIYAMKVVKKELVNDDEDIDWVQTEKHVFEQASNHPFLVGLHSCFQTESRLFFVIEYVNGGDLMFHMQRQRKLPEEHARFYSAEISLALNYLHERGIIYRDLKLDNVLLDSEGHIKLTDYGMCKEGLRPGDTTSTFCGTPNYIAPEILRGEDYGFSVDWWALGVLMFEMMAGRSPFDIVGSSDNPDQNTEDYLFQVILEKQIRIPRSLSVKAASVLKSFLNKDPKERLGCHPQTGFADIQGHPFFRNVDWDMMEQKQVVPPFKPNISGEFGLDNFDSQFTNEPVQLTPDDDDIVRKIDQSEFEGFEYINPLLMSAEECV
The note with it: at 0.1 µM.

Experiment [3] has as its target T1, Protein kinase C iota type (Homo sapiens). The note with it: at 1 µM.
The target in experiment [4] is Protein kinase C theta type (Homo sapiens) (UniProt Q04759). The settings on record: at 0.1 µM.
Experiment [5] shares this target. The settings on record: at 1 µM.
In experiment [6] the target is Protein kinase C beta type (Homo sapiens) (UniProt P05771). The settings on record: at 0.1 µM.
Experiment [7] has the same target. The note with it: at 1 µM.
Experiment [8] has as its target T2, Serine/threonine-protein kinase D1 (Homo sapiens) (UniProt Q15139).
T2 sequence (whole entry): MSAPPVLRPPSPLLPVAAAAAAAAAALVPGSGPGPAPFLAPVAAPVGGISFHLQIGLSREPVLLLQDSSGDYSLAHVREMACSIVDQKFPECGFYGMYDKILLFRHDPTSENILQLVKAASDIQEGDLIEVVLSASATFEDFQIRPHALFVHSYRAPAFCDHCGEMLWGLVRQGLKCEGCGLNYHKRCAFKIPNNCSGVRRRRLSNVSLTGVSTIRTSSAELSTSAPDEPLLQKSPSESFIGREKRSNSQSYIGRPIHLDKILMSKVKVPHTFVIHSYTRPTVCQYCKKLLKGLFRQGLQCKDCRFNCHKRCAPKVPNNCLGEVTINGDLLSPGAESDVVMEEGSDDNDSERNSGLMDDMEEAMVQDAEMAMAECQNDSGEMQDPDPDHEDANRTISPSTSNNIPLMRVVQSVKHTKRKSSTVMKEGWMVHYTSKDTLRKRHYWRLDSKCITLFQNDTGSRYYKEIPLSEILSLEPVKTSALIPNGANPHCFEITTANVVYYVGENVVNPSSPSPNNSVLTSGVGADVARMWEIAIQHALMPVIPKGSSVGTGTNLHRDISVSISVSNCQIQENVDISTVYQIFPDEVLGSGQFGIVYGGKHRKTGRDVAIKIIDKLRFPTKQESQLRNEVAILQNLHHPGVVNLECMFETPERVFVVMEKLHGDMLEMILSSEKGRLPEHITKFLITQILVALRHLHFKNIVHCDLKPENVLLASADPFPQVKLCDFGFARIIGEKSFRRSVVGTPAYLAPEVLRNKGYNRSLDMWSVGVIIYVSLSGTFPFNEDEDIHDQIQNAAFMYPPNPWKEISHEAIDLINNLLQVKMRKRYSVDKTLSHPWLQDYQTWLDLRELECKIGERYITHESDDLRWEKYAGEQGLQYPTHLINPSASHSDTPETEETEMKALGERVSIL
The note with it: at 0.1 µM.

The target in experiment [9] is T2, Serine/threonine-protein kinase D1 (Homo sapiens). The note with it: at 1 µM.
In experiment [10] the target is T3, Serine/threonine-protein kinase D2 (Homo sapiens) (UniProt Q9BZL6).
T3 sequence (whole entry): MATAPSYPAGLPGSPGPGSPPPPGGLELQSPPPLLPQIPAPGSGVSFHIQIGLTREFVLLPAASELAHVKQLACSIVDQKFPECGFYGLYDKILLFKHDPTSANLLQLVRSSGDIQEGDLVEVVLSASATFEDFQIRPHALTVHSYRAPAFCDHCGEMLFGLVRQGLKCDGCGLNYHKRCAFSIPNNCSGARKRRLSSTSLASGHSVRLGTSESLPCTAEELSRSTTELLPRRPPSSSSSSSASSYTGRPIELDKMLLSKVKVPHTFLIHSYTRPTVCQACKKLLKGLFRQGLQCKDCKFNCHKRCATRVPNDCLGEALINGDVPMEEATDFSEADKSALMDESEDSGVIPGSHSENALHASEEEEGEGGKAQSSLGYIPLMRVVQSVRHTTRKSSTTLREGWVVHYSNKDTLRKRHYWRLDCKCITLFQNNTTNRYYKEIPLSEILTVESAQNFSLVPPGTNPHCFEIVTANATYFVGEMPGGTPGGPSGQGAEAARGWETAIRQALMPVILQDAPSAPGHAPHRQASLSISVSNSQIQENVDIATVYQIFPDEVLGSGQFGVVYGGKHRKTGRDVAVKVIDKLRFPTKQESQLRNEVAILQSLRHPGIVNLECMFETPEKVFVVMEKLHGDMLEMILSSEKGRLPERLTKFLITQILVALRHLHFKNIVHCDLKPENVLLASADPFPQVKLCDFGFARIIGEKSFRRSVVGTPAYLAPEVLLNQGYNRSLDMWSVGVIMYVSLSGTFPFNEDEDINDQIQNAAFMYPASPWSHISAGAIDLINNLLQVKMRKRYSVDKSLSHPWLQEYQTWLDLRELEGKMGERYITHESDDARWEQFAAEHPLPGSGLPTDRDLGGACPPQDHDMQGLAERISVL
The note with it: at 0.1 µM.

In experiment [11] the target is T3, Serine/threonine-protein kinase D2 (Homo sapiens). The note with it: at 1 µM.
The target in experiment [12] is T4, Serine/threonine-protein kinase D3 (Homo sapiens) (UniProt O94806).
T4 sequence (whole entry): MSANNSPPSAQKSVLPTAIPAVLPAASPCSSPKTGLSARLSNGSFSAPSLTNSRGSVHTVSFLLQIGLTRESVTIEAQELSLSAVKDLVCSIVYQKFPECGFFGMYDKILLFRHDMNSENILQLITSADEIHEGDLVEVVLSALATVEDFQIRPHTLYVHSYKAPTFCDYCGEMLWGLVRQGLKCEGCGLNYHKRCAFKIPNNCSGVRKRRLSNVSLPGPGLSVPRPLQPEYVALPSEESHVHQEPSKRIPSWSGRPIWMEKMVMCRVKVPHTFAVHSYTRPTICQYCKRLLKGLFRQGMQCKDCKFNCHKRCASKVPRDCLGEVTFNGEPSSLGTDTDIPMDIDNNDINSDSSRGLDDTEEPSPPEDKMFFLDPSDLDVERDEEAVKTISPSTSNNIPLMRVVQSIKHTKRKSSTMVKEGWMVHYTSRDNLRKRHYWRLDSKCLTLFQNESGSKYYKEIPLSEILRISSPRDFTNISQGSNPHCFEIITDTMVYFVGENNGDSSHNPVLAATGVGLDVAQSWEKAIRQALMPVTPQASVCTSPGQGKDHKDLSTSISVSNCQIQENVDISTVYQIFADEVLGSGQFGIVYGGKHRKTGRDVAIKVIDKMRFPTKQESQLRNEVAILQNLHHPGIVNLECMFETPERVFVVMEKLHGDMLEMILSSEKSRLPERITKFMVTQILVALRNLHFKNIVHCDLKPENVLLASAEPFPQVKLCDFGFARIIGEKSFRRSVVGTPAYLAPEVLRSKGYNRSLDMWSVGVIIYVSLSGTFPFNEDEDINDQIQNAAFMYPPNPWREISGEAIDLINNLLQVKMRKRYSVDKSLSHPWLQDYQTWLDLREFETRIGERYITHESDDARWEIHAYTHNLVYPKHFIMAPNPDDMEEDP
The note with it: at 0.1 µM.

The target of experiment [13] is T4, Serine/threonine-protein kinase D3 (Homo sapiens). The note with it: at 1 µM.
The target of experiment [14] is T5, cGMP-dependent protein kinase 1 (Homo sapiens) (UniProt Q13976).
T5 sequence (whole entry): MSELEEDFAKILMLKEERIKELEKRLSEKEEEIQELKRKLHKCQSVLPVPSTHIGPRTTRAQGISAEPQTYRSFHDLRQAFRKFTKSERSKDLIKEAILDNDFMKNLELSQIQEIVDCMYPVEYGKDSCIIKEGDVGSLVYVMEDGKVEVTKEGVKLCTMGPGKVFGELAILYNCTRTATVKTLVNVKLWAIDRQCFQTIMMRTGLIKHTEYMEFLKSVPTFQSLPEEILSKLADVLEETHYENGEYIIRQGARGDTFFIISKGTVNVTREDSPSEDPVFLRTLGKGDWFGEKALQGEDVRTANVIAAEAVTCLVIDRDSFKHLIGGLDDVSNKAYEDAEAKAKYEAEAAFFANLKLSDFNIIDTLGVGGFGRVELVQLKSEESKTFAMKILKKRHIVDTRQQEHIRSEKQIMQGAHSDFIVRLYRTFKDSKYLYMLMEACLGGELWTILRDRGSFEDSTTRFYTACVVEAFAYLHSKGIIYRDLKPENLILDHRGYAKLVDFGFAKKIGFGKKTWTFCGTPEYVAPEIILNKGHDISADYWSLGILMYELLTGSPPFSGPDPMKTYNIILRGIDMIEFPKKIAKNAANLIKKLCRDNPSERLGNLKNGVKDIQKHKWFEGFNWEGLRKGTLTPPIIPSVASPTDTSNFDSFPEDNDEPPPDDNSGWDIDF
The settings on record: at 0.1 µM.

Experiment [15] deals with T5, cGMP-dependent protein kinase 1 (Homo sapiens). The settings on record: at 1 µM.
Experiment [16] concerns the target T6, cGMP-dependent protein kinase 2 (Homo sapiens) (UniProt Q13237).
T6 sequence (whole entry): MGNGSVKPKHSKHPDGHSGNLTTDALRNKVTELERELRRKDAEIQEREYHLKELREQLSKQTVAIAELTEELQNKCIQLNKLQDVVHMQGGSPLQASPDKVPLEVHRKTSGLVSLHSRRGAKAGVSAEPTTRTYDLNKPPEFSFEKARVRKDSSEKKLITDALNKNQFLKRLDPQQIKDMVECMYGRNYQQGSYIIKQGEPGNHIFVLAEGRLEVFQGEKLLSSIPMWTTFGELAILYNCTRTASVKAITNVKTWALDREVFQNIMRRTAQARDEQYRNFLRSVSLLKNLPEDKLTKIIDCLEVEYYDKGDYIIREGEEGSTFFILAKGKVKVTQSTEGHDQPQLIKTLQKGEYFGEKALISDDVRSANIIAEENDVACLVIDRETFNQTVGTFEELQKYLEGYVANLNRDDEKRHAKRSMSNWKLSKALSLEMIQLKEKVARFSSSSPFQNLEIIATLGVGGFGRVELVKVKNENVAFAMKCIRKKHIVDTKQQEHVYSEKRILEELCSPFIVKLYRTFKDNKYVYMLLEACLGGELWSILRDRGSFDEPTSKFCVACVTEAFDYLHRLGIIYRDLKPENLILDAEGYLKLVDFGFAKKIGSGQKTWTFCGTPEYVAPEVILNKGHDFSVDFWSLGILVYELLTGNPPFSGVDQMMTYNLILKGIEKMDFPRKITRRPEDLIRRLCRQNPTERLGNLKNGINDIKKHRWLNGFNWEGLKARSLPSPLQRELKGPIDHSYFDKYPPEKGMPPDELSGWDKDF
The note with it: at 0.1 µM.

The target in experiment [17] is T6, cGMP-dependent protein kinase 2 (Homo sapiens). The settings on record: at 1 µM.
Experiment [18] addresses T7, cAMP-dependent protein kinase catalytic subunit PRKX (Homo sapiens) (UniProt P51817).
T7 sequence (whole entry): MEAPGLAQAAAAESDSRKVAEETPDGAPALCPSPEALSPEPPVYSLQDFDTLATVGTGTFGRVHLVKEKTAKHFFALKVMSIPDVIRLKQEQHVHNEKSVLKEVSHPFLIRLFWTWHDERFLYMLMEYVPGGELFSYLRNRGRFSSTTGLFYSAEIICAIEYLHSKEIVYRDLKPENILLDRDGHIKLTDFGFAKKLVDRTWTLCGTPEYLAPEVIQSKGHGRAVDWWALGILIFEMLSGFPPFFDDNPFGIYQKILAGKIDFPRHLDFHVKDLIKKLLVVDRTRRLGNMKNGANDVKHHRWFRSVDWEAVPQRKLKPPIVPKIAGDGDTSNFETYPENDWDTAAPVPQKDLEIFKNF
The settings on record: at 0.1 µM.

For experiment [19], the target named is T7, cAMP-dependent protein kinase catalytic subunit PRKX (Homo sapiens). The settings on record: at 1 µM.
For experiment [20], the target named is Rho-associated protein kinase 1 (Homo sapiens) (UniProt Q13464). The settings on record: at 0.1 µM.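 Further: values are mean percent inhibition of ROCK1.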
Chain of Rho-associated protein kinase 1 (Homo sapiens) (Q13464 2-1354 limits assumed): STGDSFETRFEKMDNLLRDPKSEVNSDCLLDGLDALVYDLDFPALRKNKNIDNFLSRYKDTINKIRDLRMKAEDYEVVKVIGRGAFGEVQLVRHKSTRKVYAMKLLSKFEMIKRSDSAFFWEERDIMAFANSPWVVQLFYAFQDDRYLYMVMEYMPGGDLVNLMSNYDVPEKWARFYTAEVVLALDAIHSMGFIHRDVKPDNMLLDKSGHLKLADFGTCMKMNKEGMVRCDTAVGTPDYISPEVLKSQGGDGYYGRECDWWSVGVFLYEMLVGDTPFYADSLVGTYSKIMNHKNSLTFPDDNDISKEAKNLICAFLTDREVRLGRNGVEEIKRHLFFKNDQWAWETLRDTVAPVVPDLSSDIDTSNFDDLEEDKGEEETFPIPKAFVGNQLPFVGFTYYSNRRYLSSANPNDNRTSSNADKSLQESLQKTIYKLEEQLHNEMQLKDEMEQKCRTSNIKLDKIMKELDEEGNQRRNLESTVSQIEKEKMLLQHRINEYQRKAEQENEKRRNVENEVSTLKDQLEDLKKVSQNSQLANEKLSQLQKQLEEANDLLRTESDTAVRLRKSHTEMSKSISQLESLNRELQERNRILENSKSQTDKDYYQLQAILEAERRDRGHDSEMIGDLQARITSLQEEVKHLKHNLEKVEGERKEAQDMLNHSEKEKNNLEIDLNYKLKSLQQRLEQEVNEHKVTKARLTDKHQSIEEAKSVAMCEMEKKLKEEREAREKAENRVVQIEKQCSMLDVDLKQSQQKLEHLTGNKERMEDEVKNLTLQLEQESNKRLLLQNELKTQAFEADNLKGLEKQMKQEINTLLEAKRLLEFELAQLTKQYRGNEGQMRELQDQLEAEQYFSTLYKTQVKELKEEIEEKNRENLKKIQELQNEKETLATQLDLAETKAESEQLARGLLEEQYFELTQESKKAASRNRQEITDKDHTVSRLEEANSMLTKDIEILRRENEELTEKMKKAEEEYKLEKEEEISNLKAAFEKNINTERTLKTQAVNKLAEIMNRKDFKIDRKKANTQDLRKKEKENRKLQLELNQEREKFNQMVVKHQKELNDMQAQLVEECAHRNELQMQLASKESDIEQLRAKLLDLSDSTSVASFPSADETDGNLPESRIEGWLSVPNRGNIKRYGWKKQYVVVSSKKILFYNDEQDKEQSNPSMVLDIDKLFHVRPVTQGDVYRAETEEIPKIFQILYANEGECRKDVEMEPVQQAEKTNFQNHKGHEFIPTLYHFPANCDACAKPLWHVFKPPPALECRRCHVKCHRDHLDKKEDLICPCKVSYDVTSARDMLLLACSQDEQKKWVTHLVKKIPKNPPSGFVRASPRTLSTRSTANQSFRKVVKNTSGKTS

Chain of Protein kinase C theta type (Homo sapiens) (Q04759 whole entry, looked up): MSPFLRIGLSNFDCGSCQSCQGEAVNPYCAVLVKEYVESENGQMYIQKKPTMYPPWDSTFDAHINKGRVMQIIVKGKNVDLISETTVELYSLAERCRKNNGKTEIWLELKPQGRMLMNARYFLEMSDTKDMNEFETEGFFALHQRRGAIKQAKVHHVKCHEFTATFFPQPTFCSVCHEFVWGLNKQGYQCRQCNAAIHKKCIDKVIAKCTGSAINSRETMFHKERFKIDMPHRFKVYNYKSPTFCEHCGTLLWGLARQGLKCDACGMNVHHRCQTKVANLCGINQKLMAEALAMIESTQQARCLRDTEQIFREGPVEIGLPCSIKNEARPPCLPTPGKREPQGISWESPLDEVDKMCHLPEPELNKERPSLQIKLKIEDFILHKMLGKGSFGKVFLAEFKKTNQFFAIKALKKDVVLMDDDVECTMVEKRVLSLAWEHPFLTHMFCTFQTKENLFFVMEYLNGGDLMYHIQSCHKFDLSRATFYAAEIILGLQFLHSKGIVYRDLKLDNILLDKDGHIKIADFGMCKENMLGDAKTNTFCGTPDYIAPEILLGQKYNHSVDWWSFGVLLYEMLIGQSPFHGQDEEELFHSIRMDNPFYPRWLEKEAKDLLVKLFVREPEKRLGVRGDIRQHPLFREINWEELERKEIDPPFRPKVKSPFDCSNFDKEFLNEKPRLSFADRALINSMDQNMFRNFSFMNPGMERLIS
Chain of Protein kinase C beta type (Homo sapiens) (P05771 2-671 limits assumed): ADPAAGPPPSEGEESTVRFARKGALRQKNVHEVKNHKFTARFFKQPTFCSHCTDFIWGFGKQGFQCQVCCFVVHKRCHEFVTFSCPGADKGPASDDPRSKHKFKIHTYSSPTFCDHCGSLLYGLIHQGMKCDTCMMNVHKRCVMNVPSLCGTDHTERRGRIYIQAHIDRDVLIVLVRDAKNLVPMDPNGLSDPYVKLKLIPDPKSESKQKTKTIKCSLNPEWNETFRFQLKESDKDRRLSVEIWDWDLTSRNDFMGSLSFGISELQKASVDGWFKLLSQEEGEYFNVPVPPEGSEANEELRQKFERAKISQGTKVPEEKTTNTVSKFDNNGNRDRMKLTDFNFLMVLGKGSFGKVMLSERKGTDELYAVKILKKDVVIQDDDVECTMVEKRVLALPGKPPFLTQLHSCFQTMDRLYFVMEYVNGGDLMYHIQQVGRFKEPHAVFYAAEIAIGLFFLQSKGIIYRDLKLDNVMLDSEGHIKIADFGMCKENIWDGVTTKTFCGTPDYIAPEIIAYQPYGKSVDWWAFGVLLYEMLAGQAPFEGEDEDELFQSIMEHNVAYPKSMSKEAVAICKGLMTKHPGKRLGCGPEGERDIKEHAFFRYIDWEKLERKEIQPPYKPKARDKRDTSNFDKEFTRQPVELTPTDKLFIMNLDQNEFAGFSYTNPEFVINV

For orientation: inhibition means the drop in the measured response relative to a control, in per cent. For the molecule `O=C1Nc2ccccc2/C1=C/Nc1ccc(-n2cncn2)cc1`, the inhibition in experiment [1] was found to be 2.93%; in experiment [2] it was 2.78%; in [3] it was 2.15%; in experiment [4] it was 2.93%; in [5] it was 4.7%; in experiment [6], 1.94%. For the same molecule, the inhibition was 4.54% in experiment [7]; 5.12% in experiment [8]; 7.88% in experiment [9]; 6.14% in [10]; 6.07% in [11]; 4.94% in [12]. In addition, the inhibition in experiment [13] stood at 6.5%; in experiment [14], 3.06%; in experiment [15] it was 5.48%; in [16], 2.51%; in experiment [17], 14.4%; in [18], 2.56%. In addition, the values for the inhibition in experiment [19] and in experiment [20] were 7.18% and 1.71%, respectively.

Regarding `CCc1cccc(CC)c1/C=C/c1cncc(C(=O)NC)c1`, the inhibition is 2.81% in experiment [1]; 2.1% in experiment [2]; 3.47% in [3]; 1.41% in experiment [4]; -0.25% in [5]; 0.14% in experiment [6]. Besides, the inhibition in [7] is -0.35%; in experiment [8], 2.52%; in [9], 6.44%; in experiment [10], 3.28%; in experiment [11] it was 7.18%; in experiment [12] it was 3.3%. Also, the inhibition in experiment [13] came to 7.02%; in experiment [14], 2.74%; in [15], 2.71%; in [16] it was 1.38%; in experiment [17] it was 1.83%; in experiment [18], 3.9%. Besides, the inhibition in experiment [19] is -1.34%; in [20] it was 0.87%.
